Data from the supplement of paper PMC4166925.
± gives the standard deviation of the averaged measurements. Whole data set: some 33,000 sequences, median “E-score (dimensionless, -0.5 to 0.5)” near -0.046, cut for the highest 2% near 0.36. The sample as a whole holds a higher share of the highest values than the screen did.

What follows are sequences tested on T1, SpTbr T-box DNA-binding domain (GST fusion) (assay: PBM E-score of 8-mer (E-score (dimensionless, -0.5 to 0.5)); Tbr is Tbrain of the sea star Patiria miniata (Pm) or the sea urchin Strongylocentrotus purpuratus (Sp); higher = stronger binding preference). Settings: the construct has about 5 more residues each side.
T1 sequence: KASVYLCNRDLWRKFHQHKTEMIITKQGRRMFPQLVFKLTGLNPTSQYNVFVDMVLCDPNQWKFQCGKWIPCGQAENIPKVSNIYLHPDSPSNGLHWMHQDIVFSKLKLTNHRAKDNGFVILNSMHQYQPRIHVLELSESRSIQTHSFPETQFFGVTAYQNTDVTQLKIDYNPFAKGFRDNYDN
Summary of the method: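 GST-fused Tbr T-box DNA-binding domains (the whole T-box plus about five flanking residues) were expressed in BL21 E. coli at 20 °C and purified by glutathione affinity chromatography. Universal Agilent oligonucleotide arrays were made double-stranded by primer extension, incubated with 200 nM protein in PBS (pH 7.5), then scanned and quantified. Every ungapped 8-mer was scored from probe intensities. The Universal PBM Analysis Suite gave each word an enrichment E-score, averaged over duplicate arrays.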

| Sequence | PBM E-score of 8-mer |
| --- | --- |
| ATGCGACA | 0.285 ± 0.0073 |
| CTGAGGAC | 0.0509 ± 0.03 |
| CCAGCGGA | -0.0913 ± 0.043 |
| GATGTCAC | 0.296 ± 0.023 |
| AACTGACT | -0.141 ± 0.043 |
| CAACACCG | 0.312 ± 0.0065 |
| AAAGGTGC | 0.414 ± 0.01 |
| ACTGAGGA | -0.0611 ± 0.02 |
| GAATTGAA | -0.177 ± 0.099 |
| GGTGAACA | -0.0711 ± 0.04 |
| CGCAATTC | 0.169 ± 0.0051 |
| GAGTGCGC | -0.0493 ± 0.043 |
| AGTGTTAA | 0.436 ± 0.021 |
| GGACTTGA | -0.12 ± 0.047 |
| CATCTGTA | -0.0572 ± 0.038 |
| ATTAACAG | 0.139 ± 0.014 |
| AGCTGCCA | 0.111 ± 0.099 |
| CATGCGCG | 0.221 ± 0.023 |
| ACGTGTGG | 0.416 ± 0.00045 |
| GGAGCTGA | -0.203 ± 0.042 |
| GGGGGTGA | 0.289 ± 0.03 |
| CAAGGATA | -0.175 ± 0.043 |
| GACCTCAC | 0.137 ± 0.049 |
| CCCTAACC | -0.113 ± 0.029 |
| AGGAGGGG | 0.0237 ± 0.0028 |
| AAACGTGA | 0.156 ± 0.0067 |

| Sequence | PBM E-score of 8-mer |
| --- | --- |
| AAGGCGCT | 0.306 ± 0.035 |
| AGATTTCA | -0.0179 ± 0.064 |
| AGAGTGAC | 0.145 ± 0.013 |
| ACGCGCGG | 0.229 ± 0.028 |
| GCGCGAGC | 0.298 ± 0.053 |
| GCGCGAAC | 0.439 ± 0.018 |
| GACACCTC | 0.479 ± 0.009 |
| GACCTTGA | -0.145 ± 0.019 |
| ACGCACCG | 0.0314 ± 0.086 |
| AACCTCTG | -0.137 ± 0.075 |
| CTTTCGCA | 0.421 ± 0.015 |
| AAGCGAGG | 0.115 ± 0.03 |
| ATGACACG | 0.315 ± 0.035 |
| ACTTGTCA | 0.4189 ± 0.00086 |
| CCGGTTCC | -0.27 ± 0.0077 |
| ACACTTAT | 0.402 ± 0.0068 |
| TGCTCACA | 0.3801 ± 0.0011 |
| AACACCTG | 0.463 ± 0.0057 |
| AACCTTGC | 0.00568 ± 0.0057 |
| ACACACCA | 0.287 ± 0.013 |
| CACCTGAC | 0.374 ± 0.0049 |
| CGCCACAC | 0.3647 ± 0.0013 |
| TCGTATCA | 0.129 ± 0.031 |
| GATGCAAA | 0.0247 ± 0.033 |
| GCGTGAAA | 0.4597 ± 0.0039 |
| CGTTAGCA | 0.37 ± 0.0046 |

| Sequence | PBM E-score of 8-mer |
| --- | --- |
| ATCCTGCC | -0.182 ± 0.054 |
| AGACAGCG | -0.00288 ± 0.048 |
| AGTGTAAA | 0.338 ± 0.049 |
| CTTCACCC | 0.123 ± 0.04 |
| CAGACCTG | -0.0842 ± 0.0016 |
| AGGAGTAT | -0.223 ± 0.0026 |
| GCTGACAA | 0.227 ± 0.031 |
| GGTGCATA | 0.0222 ± 0.011 |
| GATGAGGC | -0.112 ± 0.027 |
| GGTTATAC | 0.0871 ± 0.041 |
| CCATGGCG | -0.204 ± 0.015 |
| CAGGTGAC | 0.425 ± 0.013 |
| TATCTCAA | -0.0883 ± 0.013 |
| CGCGCAAC | 0.173 ± 0.066 |
| AGTGAGAC | 0.169 ± 0.04 |
| AACTGGTG | 0.188 ± 0.02 |
| CACTTGCG | 0.387 ± 0.026 |
| AGTAATCG | 0.087 ± 0.023 |
| CGTGACGC | 0.192 ± 0.033 |
| GAGTGCGA | 0.411 ± 0.021 |
| TACCTCTA | -0.164 ± 0.002 |
| CGGGTGCC | 0.18 ± 0.0043 |
| CTCACCTC | 0.444 ± 0.0047 |
| AGGTGAAA | 0.266 ± 0.045 |
| AATGTCAT | -0.162 ± 0.031 |
| TAGTGCCA | 0.195 ± 0.009 |

| Sequence | PBM E-score of 8-mer |
| --- | --- |
| CGTGCGAA | 0.4443 ± 0.0016 |
| CTTCTAAC | 0.16 ± 0.038 |
| CACAATCC | 0.0504 ± 0.056 |
| ATGCGAGA | 0.172 ± 0.017 |
| GTGATCAA | 0.144 ± 0.022 |
| ACGTGAAC | 0.126 ± 0.031 |
| ACTGGCCA | 0.0049 ± 0.016 |
| GTCGTCAC | 0.337 ± 0.025 |
| ACTCACAC | 0.469 ± 0.0082 |
| AATGTGGC | 0.219 ± 0.02 |
| ATCGCACC | 0.47 ± 0.006 |
| CAAGGTCC | -0.257 ± 0.041 |
| CTGACAAA | 0.0345 ± 0.084 |
| AGCACTGA | 0.0628 ± 0.0091 |
| TGCGCGAA | 0.349 ± 0.036 |
| ACTTACAC | 0.251 ± 0.075 |
| GGTGCCAC | 0.368 ± 0.0043 |
| GACACCCC | 0.405 ± 0.026 |
| AATGTGAT | 0.253 ± 0.0037 |
| CGCGTTTA | 0.0979 ± 0.059 |
| ATTTGGCG | 0.118 ± 0.03 |
| AGGCCAAC | -0.0875 ± 0.028 |
| ACACGTCA | 0.319 ± 0.017 |
| AGATTCCG | -0.0246 ± 0.022 |
| AGTTTCAT | -0.233 ± 0.01 |
| ACATATCC | -0.0962 ± 0.058 |

| Sequence | PBM E-score of 8-mer |
| --- | --- |
| GCACACGA | -0.113 ± 0.11 |
| GCACCTCA | 0.343 ± 0.02 |
| TCATCTCA | 0.0482 ± 0.019 |
| ATCGCAGC | 0.0579 ± 0.024 |
| ACGCCCAA | -0.049 ± 0.13 |
| ATTCAAGG | -0.262 ± 0.017 |
| GGTGACAC | 0.4606 ± 0.0026 |
| AATCTTCC | -0.133 ± 0.036 |
| AGGACTAT | -0.234 ± 0.035 |
| AACCTCCA | -0.135 ± 0.018 |
| CGTTTTCC | -0.282 ± 0.054 |
| GGGCGAGA | 0.222 ± 0.0041 |
| CTGGTGAC | 0.162 ± 0.074 |
| CACAAACC | -0.19 ± 0.028 |
| AACACCGT | 0.243 ± 0.091 |
| AGCGAACC | 0.0666 ± 0.08 |
| GATCTCAC | 0.371 ± 0.02 |
| TACACCCA | 0.105 ± 0.011 |
| ACAACGAT | -0.00065 ± 0.016 |
| ACACCCCG | 0.35 ± 0.018 |
| ATAGGAGC | -0.181 ± 0.022 |
| ATAGGTGA | 0.284 ± 0.032 |
| CGTGCTCA | -0.0222 ± 0.013 |
| CCCGCACC | 0.311 ± 0.036 |
| ATGCTCTG | -0.168 ± 0.038 |
| AACTTGTC | 0.355 ± 0.03 |

| Sequence | PBM E-score of 8-mer |
| --- | --- |
| GCAAGAGC | -0.0244 ± 0.092 |
| GCCTAAGC | -0.159 ± 0.006 |
| ACGTTCAG | -0.122 ± 0.029 |
| GCACTCCC | 0.128 ± 0.051 |
| CCAAAGGA | -0.262 ± 0.032 |
| CCACTTTC | 0.0779 ± 0.016 |
| ATCAGGTC | -0.171 ± 0.075 |
| GTTCACGA | 0.275 ± 0.0011 |
| CTCGCACA | 0.37 ± 0.016 |
| TGCGTGAA | 0.3936 ± 0.0023 |
| AGTACCGG | -0.341 ± 0.03 |
| AACACCTT | 0.479 ± 0.0049 |
| CCGCGAGA | 0.224 ± 0.037 |
| ACGTCCTA | -0.17 ± 0.032 |
| CGTGTTAG | 0.332 ± 0.015 |
| ACCTCCCT | 0.00833 ± 0.034 |
| CAAAGGTG | 0.3923 ± 0.00076 |
| CATAAGTC | -0.18 ± 0.0024 |
| ACACCTCG | 0.4804 ± 0.0036 |
| GGTCTCGA | -0.115 ± 0.014 |
| AGATGTCC | -0.309 ± 0.003 |
| CGGTTAAA | -0.129 ± 0.16 |
| GAACTTAC | -0.0233 ± 0.034 |
| CAAAGGTA | -0.0771 ± 0.04 |
| CTCCTCAG | -0.0357 ± 0.025 |
| GACTGTCA | 0.144 ± 0.037 |

| Sequence | PBM E-score of 8-mer |
| --- | --- |
| CTAACTAG | 0.0135 ± 0.086 |
| CTCACATC | 0.377 ± 0.013 |
| GCGTGAAC | 0.456 ± 0.0075 |
| AAACATTC | -0.0068 ± 0.0056 |
| TGGTGTAA | 0.292 ± 0.059 |
| AGCTAGCT | 0.0778 ± 0.066 |
| AAAGGTCC | 0.0265 ± 0.0014 |
| ACGTGTAG | 0.133 ± 0.068 |
| GAGTGACA | 0.343 ± 0.033 |
| GGTGACCA | 0.075 ± 0.05 |
| CTACGCGA | 0.0131 ± 0.01 |
| CAATAGAC | -0.0363 ± 0.07 |
| GGTCAACA | 0.114 ± 0.02 |
| CGTTGTTC | -0.116 ± 0.067 |
| AGATGTGC | 0.161 ± 0.011 |
| CCGACACC | 0.438 ± 0.0068 |
| ACACTTAA | 0.336 ± 0.027 |
| ATCGCGAG | 0.255 ± 0.0054 |
| ATAGTGTA | 0.0763 ± 0.038 |
| ATCAGGAC | -0.3 ± 0.086 |
